Measured values taken from PubChem BioAssay (EPA / NIEHS).
The source made the active and inactive calls. Rule for the calls: active = hit-call score of the fitted dose curve at least 0.9, where 1 is the maximum; inactive = score below 0.9.

read-out: Monokine induced gamma interferon (MIG), CXCL9 (gene 4283); assay: BSK_SAg_MIG: BioMAP Diversity Plus: SAg Assay for Monokine induced gamma interferon (MIG) Biomarker Activity (AID 2283092); details: primary human HUVEC with PBMC; actives raise or lower the signal
Experimental: BSK_SAg is a cell-based, multiplexed-readout assay that uses umbilical vein endothelium and peripheral blood mononuclear cells, a human vascular primary cell co-culture, with measurements taken at 24 hours after chemical dosing in a 96-well plate.BSK_SAg_MIG is an assay component measured in the BSK_SAg assay. It measures MIG antibody related to regulation of gene expression using ELISA technology.Data from the assay component BSK_SAg_MIG was analyzed into 1 assay endpoint. This assay endpoint, BSK_SAg_MIG, was analyzed with bidirectional fitting relative to DMSO as the negative control and baseline of activity. Using a type of binding reporter, gain or loss-of-signal activity can be used to understand changes in the signaling as they relate to the gene CXCL9. Furthermore, this assay endpoint can be referred to as a primary readout, because this assay has produced multiple assay endpoints where this one serves a signaling function. To generalize the intended target to other relatable targets, this assay endpoint is annotated to the cytokine intended target family, where the subfamily is chemotactic factor.
The levels of cell surface (or secreted, indicated by the prefix "s") biomarker endpoints were measured by ELISA. Overt cytotoxicity to cells in confluent adherent cultures (all systems other than the BT system) was assessed by measuring total protein levels using sulforhodamine B (SRB) staining in parallel cultures at the time of biomarker measurements, indicated as SRB endpoints. For proliferation assays for adherent cell types, individual cell types are cultured at sub-confluence and relative cell numbers quantified by SRB staining at time points optimized for each system (48 h: 3C and CASM3C systems; 72 h: BT and HDF3CGF systems; 96 h: SAg system). SRB was performed by staining cells with 0.1% SRB after fixation with 10% TCA and reading wells at 560 nm.Viability and proliferation of PBMC (T cells) was quantified by Alamar Blue reduction for the SAg and BT systems. For PBMC viability (referred to as PBMC Cytotoxicity within the assay endpoint names), cells were plated (75,000/well in a 96-well plate) and then chemical samples added for 1 h before addition of activators, SEB and TSST-1 (20 ng/mL final concentration each). Cells were incubated for 90 h. Then, Alamar Blue (20 uL/well) (Invitrogen, Cat DAL1100) was added for 6 h, and the plates were read with a fluorescence microplate reader at 546/580 nm (excitation/emission). For PBMC proliferation, cells were plated and activated as above but incubated for only 16 h prior to addition of Alamar Blue. Plates were read after 6 h.

`c1ccc2c(c1)-c1cccc3c1c-2cc1ccccc13` was tested. Which outcome did it give?
The outcome was “inactive”.

For `CCOc1ccc2[nH]cc(C(=O)NCc3ccccc3)c(=O)c2n1`, which outcome is on record?
The outcome was “inactive”.

For `OCc1ccccc1`, which outcome is on record?
The outcome was “inactive”.

For `Cc1ncc([C@@H](CCCCCCc2ccc3c(n2)NCCC3)CC(=O)O)cn1`, which outcome is on record?
Its outcome is “inactive”.

Which outcome does the source give for `O=c1[nH]cnc2c1ncn2[C@H]1CC[C@@H](CO)O1` here?
Its outcome is “inactive”.

For `COc1cc(C(C)C)c2c(c1)S(=O)(=O)N(COc1cc(=O)n3cccc(OCCN4CCCCC4)c3n1)C2=O`, which outcome is on record?
The outcome was “inactive”.

For `CCN(CC)C(=S)SSC(=S)N(CC)CC`, which AC50 is on record?
The AC50 was 36.3 µM (active).

With `CCCc1ccccc1` as the compound, how does the outcome read?
Its outcome is “inactive”.

With `CC(C)CC(C)O` (stereo not given) as the compound, how does the outcome read?
The outcome was “inactive”.

For `NC(N)=O`, which outcome is on record?
Its outcome is “inactive”.

Which outcome does the source give for `CCCCN1C(=O)[C@@H]([C@H](O)C2CCCCC2)NC(=O)C12CCN(Cc1ccc(Oc3ccc(C(=O)O)cc3)cc1)CC2` here?
Its outcome is “inactive”.

For `O=S(=O)(O)CCC(F)(F)C(F)(F)C(F)(F)C(F)(F)C(F)(F)C(F)(F)F`, which outcome is on record?
Its outcome is “inactive”.

With `Cn1cc[nH]c1=S` as the compound, how does the outcome read?
Its outcome is “inactive”.

How did the outcome turn out when `Cc1cccc(O)c1C` was run?
The outcome was “inactive”.

Which outcome does the source give for `CCCCCCCC1CCC(=O)O1` (stereo not given) here?
Its outcome is “inactive”.

With `c1ccc2ncccc2c1` as the compound, how does the outcome read?
The outcome was “inactive”.

How did the outcome turn out when `CCCCOC(=O)c1ccccc1` was run?
The outcome was “inactive”.

With `FC(F)=C(F)C(F)(F)C(F)(F)C(F)(F)C(F)(F)C(F)(F)C(F)(F)F` as the compound, how does the outcome read?
Its outcome is “inactive”.

With `NC(=O)NN=Cc1ccc([N+](=O)[O-])o1` as the compound, how does the outcome read?
The outcome was “inactive”.

For `CCCCCCCC/C=C\CCCCCCCC(=O)OC[C@@H](O)[C@H]1OC[C@H](O)[C@H]1O`, which outcome is on record?
Its outcome is “inactive”.

Which outcome does the source give for `CCc1ccc(O)c(C(C)(C)C)c1` here?
The outcome was “inactive”.

Which outcome does the source give for `CCCC(CCC)C(=O)O` here?
Its outcome is “inactive”.

`CC1(C)C(=O)N(Cl)C(=O)N1Cl` was tested. Which outcome did it give?
Its outcome is “inactive”.

How did the outcome turn out when `CC[C@H](C)C(=O)O[C@H]1C[C@H](O)C=C2C=C[C@H](C)[C@H](CC[C@@H](O)C[C@@H](O)CC(=O)O)[C@H]21` was run?
Its outcome is “inactive”.

`OCCOCCOCCO` was tested. Which outcome did it give?
The outcome was “inactive”.

For `FC(F)(F)COC(OCC(F)(F)F)OCC(F)(F)F`, which outcome is on record?
Its outcome is “inactive”.

With `CCCCCCCCCCCCCCCCOS(=O)(=O)O` as the compound, how does the outcome read?
The outcome was “inactive”.

Which outcome does the source give for `NC(=O)N(O)[C@@H]1COc2cc(OCc3ccccc3)ccc21` here?
The outcome was “inactive”.

For `COS(C)(=O)=O`, which outcome is on record?
The outcome was “inactive”.

How did the outcome turn out when `O=C1CN(N=Cc2ccc([N+](=O)[O-])o2)C(=O)N1` was run?
The outcome was “inactive”.

With `OC(O)(C(F)C(O)(O)C(F)(F)F)C(F)(F)F` as the compound, how does the outcome read?
Its outcome is “inactive”.

For `OC(CCl)CCl`, which outcome is on record?
Its outcome is “inactive”.

`NC(=O)N1c2ccccc2C=Cc2ccccc21` was tested. Which outcome did it give?
The outcome was “inactive”.

Which outcome does the source give for `Cc1ccc(S(=O)(=O)NC(=O)NN2CCCCCC2)cc1` here?
Its outcome is “inactive”.

How did the outcome turn out when `CC(C)c1nnc2ccc(-c3ocnc3-c3cc(F)ccc3F)cn12` was run?
The outcome was “inactive”.

Which outcome does the source give for `CCc1cccc(CC)c1N` here?
Its outcome is “inactive”.

With `CC(=O)c1ccccc1` as the compound, how does the outcome read?
Its outcome is “inactive”.

How did the outcome turn out when `FC(F)(F)C(F)(F)C(F)(F)C(F)(F)C(F)(F)C(F)(F)I` was run?
Its outcome is “inactive”.

With `CCCCCOC(C)=O` as the compound, how does the outcome read?
The outcome was “inactive”.

`COCc1nnc(-c2ccc[n+]([O-])c2)n1-c1c(Cl)c(Cl)cc2[nH]c(=O)c(=O)[nH]c12` was tested. Which outcome did it give?
The outcome was “inactive”.
